Reference: PubChem BioAssay AID1159580 (chemical genetic matrix, 2015)
The campaign covered roughly 5,500 compounds. About 2,000 (36%) were called active. Not shown: some 18% with an inconclusive outcome. No stated cut-off is given here; in the data, active means normalized growth mostly below about 0.91 (no sharp cut-off); inconclusive means no clear call, values can overlap the other calls; inactive means mostly above about 0.92. The list shows a part of the results.

Experiment: chemical genetic growth profiling, strain panel (AID 1159580);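 further: tested at 20 µM; growth read once vehicle control cultures reached saturation at 30 °C; 1 = growth at the plate median or of vehicle wells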
Details: growth OD

Measured: normalized growth

O=C(O)c1ccccc1O
inactive: S. cerevisiae deletion strains, locus YJR066W, strain TOR1, stronger effect = lower value 0.951 | S. cerevisiae deletion strains, locus YJR075W, strain HOC1, stronger effect = lower value 1.01 | S. cerevisiae deletion strains, locus YKL009W, strain mrt4, stronger effect = lower value 1.05 | S. cerevisiae deletion strains, locus YKL068W, stronger effect = lower value 0.982 | S. cerevisiae deletion strains, locus YKL085W, strain MDH1 (second series), stronger effect = lower value 0.989 | S. cerevisiae deletion strains, locus YKL085W, strain MDH1, stronger effect = lower value 0.989 | S. cerevisiae deletion strains, locus YKL160W, strain elf1, stronger effect = lower value 0.971 | S. cerevisiae deletion strains, locus YKL190W, strain CNB1, stronger effect = lower value 0.998 | S. cerevisiae deletion strains, locus YKR001C, strain vps1, stronger effect = lower value 1.02 | S. cerevisiae deletion strains, locus YKR091W, strain srl3, stronger effect = lower value 0.99 | S. cerevisiae deletion strains, locus YLL001W, strain dnm1, stronger effect = lower value 0.97 | S. cerevisiae deletion strains, locus YLL026W, stronger effect = lower value 0.991 | S. cerevisiae deletion strains, locus YLL041C, strain sdh2, stronger effect = lower value 0.99 | S. cerevisiae deletion strains, locus YLR027C, strain aat2, stronger effect = lower value 0.997 | S. cerevisiae deletion strains, locus YLR039C, strain RIC1, stronger effect = lower value 0.978 | S. cerevisiae deletion strains, locus YLR058C, strain SHM2, stronger effect = lower value 0.994 | S. cerevisiae deletion strains, locus YLR102C, strain apc9, stronger effect = lower value 1.01 | S. cerevisiae deletion strains, locus YLR113W, strain HOG1, stronger effect = lower value 0.987 | S. cerevisiae deletion strains, locus YLR221C, strain rsa3, stronger effect = lower value 1 | S. cerevisiae deletion strains, locus YLR258W, strain gsy2, stronger effect = lower value 0.979 | S. cerevisiae deletion strains, locus YLR262C, strain YPT6 (second series), stronger effect = lower value 0.957 | S. cerevisiae deletion strains, locus YLR262C, strain YPT6, stronger effect = lower value 0.973 | S. cerevisiae deletion strains, locus YLR268W, strain sec22, stronger effect = lower value 1.04 | S. cerevisiae deletion strains, locus YLR320W, strain mms22, stronger effect = lower value 1.03 | S. cerevisiae deletion strains, locus YLR330W, strain CHS5, stronger effect = lower value 1 | S. cerevisiae deletion strains, locus YLR342W, strain FKS1 (second series), stronger effect = lower value 1.01 | S. cerevisiae deletion strains, locus YLR342W, strain FKS1, stronger effect = lower value 0.975 | S. cerevisiae deletion strains, locus YLR357W, strain rsc2, stronger effect = lower value 0.956 | S. cerevisiae deletion strains, locus YLR370C, strain arc18, stronger effect = lower value 0.988 | S. cerevisiae deletion strains, locus YLR371W, strain rom2, stronger effect = lower value 1.01 | S. cerevisiae deletion strains, locus YLR384C, strain iki3, stronger effect = lower value 0.96 | S. cerevisiae deletion strains, locus YLR418C, strain cdc73, stronger effect = lower value 1.01 | S. cerevisiae deletion strains, locus YML016C, strain PPZ1, stronger effect = lower value 1 | S. cerevisiae deletion strains, locus YML032C, strain rad52, stronger effect = lower value 1.04 | S. cerevisiae deletion strains, locus YML120C, strain ndi1, stronger effect = lower value 0.985 | S. cerevisiae deletion strains, locus YML124C, strain tub3, stronger effect = lower value 1.01 | S. cerevisiae deletion strains, locus YMR058W, strain fet3, stronger effect = lower value 0.998 | S. cerevisiae deletion strains, locus YMR078C, strain ctf18, stronger effect = lower value 1.02 | S. cerevisiae deletion strains, locus YMR125W, strain sto1, stronger effect = lower value 0.923 | S. cerevisiae deletion strains, locus YMR129W, stronger effect = lower value 0.971 | S. cerevisiae deletion strains, locus YMR205C, strain PFK2, stronger effect = lower value 0.985 | S. cerevisiae deletion strains, locus YMR223W, strain ubp8, stronger effect = lower value 1.02 | S. cerevisiae deletion strains, locus YMR231W, strain pep5, stronger effect = lower value 0.976 | S. cerevisiae deletion strains, locus YMR307W, strain GAS1, stronger effect = lower value 0.965 | S. cerevisiae deletion strains, locus YNL067W, strain RPL9B, stronger effect = lower value 0.998 | S. cerevisiae deletion strains, locus YNL071W, strain lat1, stronger effect = lower value 0.986 | S. cerevisiae deletion strains, locus YNL153C, strain GIM3, stronger effect = lower value 1.01 | S. cerevisiae deletion strains, locus YNL183C, strain NPR1, stronger effect = lower value 0.951 | S. cerevisiae deletion strains, locus YNL209W, strain ssb2, stronger effect = lower value 0.968 | S. cerevisiae deletion strains, locus YNL233W, strain BNI4, stronger effect = lower value 1 | S. cerevisiae deletion strains, locus YNL248C, strain rpa49, stronger effect = lower value 0.958 | S. cerevisiae deletion strains, locus YNL250W, strain rad50, stronger effect = lower value 1 | S. cerevisiae deletion strains, locus YNL271C, strain bni1, stronger effect = lower value 0.995 | S. cerevisiae deletion strains, locus YNL298W, strain CLA4, stronger effect = lower value 1.02 | S. cerevisiae deletion strains, locus YNL307C, strain MCK1, stronger effect = lower value 1.02 | S. cerevisiae deletion strains, locus YNL322C, strain KRE1 (second series), stronger effect = lower value 0.974 | S. cerevisiae deletion strains, locus YNR049C, strain mso1, stronger effect = lower value 0.979 | S. cerevisiae deletion strains, locus YNR052C, strain pop2, stronger effect = lower value 1.02 | S. cerevisiae deletion strains, locus YOL006C, strain TOP1, stronger effect = lower value 1.09 | S. cerevisiae deletion strains, locus YOL012C, strain htz1 1.01 | S. cerevisiae deletion strains, locus YOL147C, strain pex11, stronger effect = lower value 1.01 | S. cerevisiae deletion strains, locus YOR001W, strain rrp6, stronger effect = lower value 0.982 | S. cerevisiae deletion strains, locus YOR061W, strain CKA2, stronger effect = lower value 0.999 | S. cerevisiae deletion strains, locus YOR069W, strain VPS5, stronger effect = lower value 0.993 | S. cerevisiae deletion strains, locus YOR070C, strain gyp1, stronger effect = lower value 0.982 | S. cerevisiae deletion strains, locus YOR080W, strain dia2, stronger effect = lower value 0.983 | S. cerevisiae deletion strains, locus YOR083W, strain WHI5, stronger effect = lower value 0.988 | S. cerevisiae deletion strains, locus YOR106W, strain vam3, stronger effect = lower value 0.952 | S. cerevisiae deletion strains, locus YOR136W, strain idh2, stronger effect = lower value 1.02 | S. cerevisiae deletion strains, locus YOR144C, strain elg1, stronger effect = lower value 1.01 | S. cerevisiae deletion strains, locus YOR184W, strain ser1, stronger effect = lower value 1.02 | S. cerevisiae deletion strains, locus YOR231W, strain MKK1, stronger effect = lower value 0.98 | S. cerevisiae deletion strains, locus YOR265W, strain rbl2, stronger effect = lower value 0.976 | S. cerevisiae deletion strains, locus YOR270C, strain vph1, stronger effect = lower value 0.944 | S. cerevisiae deletion strains, locus YOR290C, strain snf2, stronger effect = lower value 1 | S. cerevisiae deletion strains, locus YOR316C, strain cot1, stronger effect = lower value 1.02 | S. cerevisiae deletion strains, locus YPL051W, strain arl3, stronger effect = lower value 0.986 | S. cerevisiae deletion strains, locus YPL078C, strain atp4, stronger effect = lower value 0.961 | S. cerevisiae deletion strains, locus YPL106C, strain sse1, stronger effect = lower value 0.954 | S. cerevisiae deletion strains, locus YPL240C, strain hsp82, stronger effect = lower value 0.976 | S. cerevisiae deletion strains, locus YPL256C, strain CLN2, stronger effect = lower value 1.05 | S. cerevisiae deletion strains, locus YPR119W, strain clb2, stronger effect = lower value 1.01 | S. cerevisiae deletion strains, locus YPR141C, strain kar3, stronger effect = lower value 0.994 | S. cerevisiae deletion strains, locus YPR163C, strain tif3, stronger effect = lower value 1.01 | S. cerevisiae deletion strains, locus YPR167C, strain met16, stronger effect = lower value 1.01 | S. cerevisiae deletion strains, strain wtn01, stronger effect = lower value 1.01 | S. cerevisiae strains, strain wild type, stronger effect = lower value 0.999
